Bioassay records from PubChem.
The full list was thinned out, with hits kept by preference.
VACV E9 pol inh – vaccinia E9 polymerase processive synthesis inhibition; in vitro processive DNA synthesis, absorbance read-out; stronger effect = lower value; hit rate 0.94% among 46,000; normalized absorbance, % (test concentration not listed); AID 493162; in the data active means normalized absorbance mostly below about 85%, no sharp cut-off; inactive means mostly above about 86%
Large screens that a line does not name were inactive; ! = not confirmed by another sample.

COc1cc2ccccc2cc1C(=O)NC(C)Cc1ccccc1 (stereo not given)	none
Cc1cc(NCc2ccco2)c2ccccc2n1	none
CC1CC(C)CN(CC(O)Cn2c3ccccc3c3ccccc32)C1 (stereo not given)	none
COc1ccccc1/C=C1\SC(=S)N(c2ccccc2)C1=O	none
Cc1cc(C)c2c(c1NC(=O)N1CCCC1)CC(C)(C)C2=O	none
Cc1cc(SCC(=O)Nc2ccccc2)c2ccccc2n1	none
COc1ccc2nc(C)cc(Nc3ccccc3)c2c1	VACV E9 pol inh 81
Cc1ccc(S(=O)(=O)Nc2c(-c3ccccc3)c3cc(C)ccc3[nH]c2=O)cc1	none
CC1c2ccsc2CCN1C(=S)NC(=O)c1cccs1 (stereo not given)	none
O=C1CSC(=S)N1/N=C/c1cccnc1	none
COc1cccc2cc(C(=O)NCCc3c(C)[nH]c4c(C)cccc34)c(=O)oc12	none
CCOC(=O)c1c(NC(C)=O)sc(Br)c1-c1ccc(C)cc1	none
CCN(C(=O)CSc1ccc(Cl)cc1)C1CCCCC1	none
Nc1ccc2c(c1)nc(-c1ccccc1)c1cc(N)ccc12	none
N#CSCC(=O)c1cccs1	VACV E9 pol inh 61
O=C(/C=C/c1cccc(F)c1)NCCCn1ccnc1	none
COc1ccc(NCC(C#N)C(=O)NCc2ccc(Cl)cc2)cc1 (stereo not given)	none
Cc1c(C(=O)/C=C/N(C)C)nnn1-c1ccccc1	none
COc1ccc(S(=O)(=O)Cc2ccc(C(=O)N3CCOCC3)o2)cc1	none
CCOC(=O)c1oc2ccccc2c1N	none
Cc1cc(OCC(=O)NC(Cc2c[nH]c3ccccc23)C(=O)O)cc(C)c1Cl (stereo not given)	VACV E9 pol inh 59.8
CCn1ncc(Cl)c(Cl)c1=O	none
CC(=O)NCCc1nc2cc(NC(C)=O)ccc2n1C	none
CCn1cc(C(=O)NN)c(=O)c2cc(F)c(N3CCCC3)cc21	none
O=C(CSc1nc(-c2ccccc2)cc(=O)[nH]1)c1c[nH]c2ccccc12	none
COc1ccccc1CNC(=O)c1ccc2c(=O)nc3c(-c4ccccc4)n[nH]n3c2c1	none
O=C1Nc2ccccc2/C1=C/C(=O)c1ccccc1	none
NC(=O)Cn1cc(/C=C2/C(=O)NC(=O)N(C3CCCCC3)C2=O)c2ccccc21	none
COc1ccc2cc3cc(C(=O)NCCC(C)C)sc3nc2c1	none
CC(C)c1ccc2[nH]c3c(c2c1)CCC/C3=N\O	none
Cc1ccc(Cn2c(=O)n(Cc3ccccc3)c(=O)c3c4c(sc32)CCC4)cc1	none
O=C(O)CC(c1ccsc1)n1cccc1 (stereo not given)	none
C=CCN1C2=NC(=O)CN2c2ccccc21	none
COc1ccc(OCC(=O)NC(C)(C)C)cc1	none
O=C1Nc2ccccc2/C1=C\C1=Cc2ccccc2OC1	none
O=C(/C=C/c1ccccc1)OCC1COc2ccccc2O1 (stereo not given)	none
Cc1ccc(-c2nc3n(n2)C(=O)CC(c2ccco2)S3)cc1 (stereo not given)	none
CC(C)(CN1CCCCCC1)NS(=O)(=O)c1ccccc1	none
CC1CCCCN1S(=O)(=O)c1ccc(N)cc1 (stereo not given)	none
Cc1ccc2c(c1)c(C)c(C)n2CC(O)CN1CCCCC1 (stereo not given)	none
c1ccc(-c2cn3c(nc4ccccc43)s2)cc1	VACV E9 pol inh 80
Cn1nc(-c2ccc(Cl)cc2)c2cc(C(=O)N3CCCC3)sc21	none
O=C(NCCN1CCCC1)C1=Cc2sc3c(c2CS1)CCCC3	VACV E9 pol inh 74
CCn1cc(C(=O)O)c(=O)c2cnc(N3CCNCC3)nc21	none
COC(=O)C1=CN(C(C)C)C=C(C(=O)OC)C1c1ccc(C(C)C)cc1	none
CCN1C(=O)c2cccc3c(S(=O)(=O)N(C(=O)c4ccncc4)c4ccc(OC)cc4)ccc1c23	none
Cc1ccc(-n2nc(C)cc2NC(=O)CC#N)cc1	none
Oc1ccc(Nc2nc(N3CCOCC3)c3ccccc3n2)cc1	none
O=C1/C(=C\c2ccc(Br)o2)CC/C1=C/c1ccc(Br)o1	VACV E9 pol inh 19
CC1(C)CC(=O)c2cc(C(=O)NCCC3=CCCCC3)c(=O)n(-c3ccccc3)c2C1	none
O=C(NCc1ccc2c(c1)OCO2)C1(S(=O)(=O)c2ccccc2)CC1	none
Fc1ccc(-c2onc3ccc(-c4ccn[nH]4)cc23)cc1	VACV E9 pol inh 79.2
COc1ccc2c(C)nc(/N=C(N)/N=C(\C)c3ccccc3C(=O)O)nc2c1	VACV E9 pol inh 31
O=C(O)CNC(=S)N(Cc1ccccc1)Cc1cccs1	none
CN(C)CCOC(=O)c1ccc2[nH]c3c(c2c1)CSCC3	VACV E9 pol inh 57.5
COC(=O)CNc1ccccc1C(=O)O	none
Cc1nc2c(sc3nc4c(c(-c5ccco5)c32)CCCC4)c(=O)o1	none
COc1cc2cc(C)nc(Cc3cccc4ccccc34)c2cc1OC	none
CCC(CO)NCC(O)Cn1c2ccccc2c2ccccc21 (stereo not given)	VACV E9 pol inh 79.8
CCn1c2ccccc2c2nc3ccccc3nc21	VACV E9 pol inh 90
CCCn1c(=N)c(C(=O)NC2CCCC2)cc2c(=O)n3ccccc3nc21	none
CC(C)CCNC(=O)c1ccc2c(=O)n3c(nc2c1)CCCCC3	none
O=C1CC(c2ccccc2)SC(c2ccccc2)C1 (stereo not given)	none
CC[C@H]1OC(=O)[C@H](C)[C@@H](O[C@H]2C[C@@](C)(OC)[C@@H](O)[C@H](C)O2)[C@H](C)[C@@H](O[C@@H]2O[C@H](C)C[C@H](N(C)C)[C@H]2O)[C@](C)(O)C[C@@H](C)C(=O)[C@H](C)[C@@H](O)[C@]1(C)O	VACV E9 pol inh 22.6!
COc1ccc2c(c1)c(=O)oc1c(C)c(OC(C(=O)O)c3ccccc3)ccc12 (stereo not given)	none
OC(COCc1ccccc1)Cn1c2ccccc2c2ccccc21 (stereo not given)	none
CN(C)C(=O)n1c(SCc2ccccc2)nnc1-c1ccc(C(C)(C)C)cc1	none
O=C(CN1C(=O)COc2ccccc21)Nc1ccc(Cl)cc1	none
CC1CCc2cc(F)ccc2N1C(=O)CN1C(=O)c2ccccc2C1=O (stereo not given)	none
COc1ccc(NC(=O)CCSc2ccc3ccccc3n2)cc1	none
CC(C)(C)c1ccc(S(=O)c2sc3nc4c(cc3c2N)CCCC4)cc1 (stereo not given)	none
N/C(CCCN1CCCCC1)=N\O	none
CC1=CC(=O)N(c2ccc(OC(F)(F)F)cc2)C1=O	none
O=S(=O)(/C=C/c1ccccc1)Nc1ccc(F)cc1	VACV E9 pol inh 76
CSc1nc2ccccc2c(=O)n1CC(=O)C(C)(C)C	none
CCOC(=O)C1CCCN(C(=O)CSc2ccc3ccccc3c2)C1 (stereo not given)	none
CCOc1cc(/C=C2/SC(=S)NC2=O)cc(Br)c1O	VACV E9 pol inh 68.9
CC(C)[C@@H]1NC(=O)[C@H](Cc2ccccc2)NC(=O)[C@@H](CC(=O)O)NC(=O)CNC(=O)[C@H](CCCN=C(N)N)NC1=O	none
O=C1c2ccc(O)c(O)c2C(=O)c2c(O)ccc(O)c21	none
N#CC1=C(N=Cc2c(O)ccc3ccccc23)CCC1	none
CC[n+]1c(-c2ccccc2)c2cc(N)ccc2c2ccc(N)cc21	VACV E9 pol inh 12.0
CCCC1CCC(c2ccc(C(N)=O)cc2)CC1 (stereo not given)	none
COc1cc2cc(C)nc(C)c2cc1OC	VACV E9 pol inh 68.0
FC(F)(F)Oc1ccc(-n2cccc2)cc1	none
CC1CCCCN1C(=O)CSc1ccc2ccccc2c1 (stereo not given)	VACV E9 pol inh 73
O=C1CC(c2ccccc2)c2c(ccc3ccccc23)N1 (stereo not given)	VACV E9 pol inh 83.5
CNCc1ccccc1C(F)(F)F	none
CC1CCC(OC(=O)CCC(=O)Nc2ccc(Br)cc2)CC1 (stereo not given)	none
CCCC(C(=O)O)N1C(=O)/C(=C/c2ccc(C)cc2)SC1=S (stereo not given)	none
CCCc1c(C(=O)N(Cc2ccccc2)Cc2cccs2)cnn1-c1ccccc1	none
c1c2c(cc3sc(N4CCOCC4)nc13)OCCO2	none
CCc1cccc2c(=O)c(CN(C)C)c(C)[nH]c12	none
CSc1ncc(Cl)c(C(=O)Nc2nnc(SCc3ccc(F)cc3)s2)n1	VACV E9 pol inh 68
CCOC(=O)c1sc(N2C(=O)C(=O)/C(=C(/O)c3ccc(OC)c(C)c3)C2c2ccccc2)nc1C (stereo not given)	VACV E9 pol inh 69
